Experimental data: PubChem BioAssay (NCI)
About 79,000 compounds went through this panel and 15% of them were active in at least one assay; those are over-represented in the sample as a whole. A number with no mark means an inactive call. Calls of active or inactive are those of the source. No stated cut-off is given here; in the data, active means growth inhibition above about 70%; inactive means the rest.

Columns and labels:
[1] = NCI Yeast Anticancer Drug Screen. Data for the rad50 strain (AID 155);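 further: 0% = growth of vehicle-only cultures of the same strain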; details: S. cerevisiae rad50 strain growth inhibition, stronger effect = higher value
Method in brief: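 Inhibition values express reduced yeast growth in compound-treated cultures relative to vehicle-treated controls.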

[2] = NCI Yeast Anticancer Drug Screen. Data for the mec2-1 strain (AID 157); details: S. cerevisiae mec2-1 strain, stronger effect = higher value
Method in brief: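 Vehicle-treated cultures served as reference for growth inhibition of compound-exposed mec2-1 yeast.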

[3] = NCI Yeast Anticancer Drug Screen. Data for the sgs1 mgt1 strain (AID 161);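 further: 0% = growth of cultures given vehicle only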; details: S. cerevisiae sgs1 mgt1 strain, stronger effect = higher value
Method in brief: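 Mutant yeast exposed to compound; growth scored against vehicle-only wells.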

[4] = NCI Yeast Anticancer Drug Screen. Data for the cln2 rad14 strain (AID 165);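 further: 0% = growth equal to vehicle treated cultures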; details: S. cerevisiae cln2 rad14 strain, stronger effect = higher value
Method in brief: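 Each compound was tested on cln2 rad14 yeast. Inhibition of growth was calculated against vehicle-exposed controls.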

[5] = NCI Yeast Anticancer Drug Screen. Data for the bub3 strain (AID 167); details: S. cerevisiae bub3 mutant strain, stronger effect = higher value
Method in brief: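 Steps: expose the mutant yeast strain to compound; grow alongside vehicle-treated cultures; measure growth; express inhibition against the vehicle cultures.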

[6] = NCI Yeast Anticancer Drug Screen. Data for the mlh1 rad18 strain (AID 175); details: S. cerevisiae mlh1 rad18 strain growth inhibition, stronger effect = higher value
Method in brief: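 Vehicle-treated cultures served as the reference for growth inhibition in a yeast strain carrying DNA damage repair alterations exposed to each compound.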

[7] = at 5.0 µM (retest, dose inferred, filed as 0.5)
[8] = at 50.0 µM (retest, dose inferred, filed as 5.0)

Row | Structure (SMILES) | growth inhibition [1, 7] | growth inhibition [1, 8] | growth inhibition ([1]; at 50.0 µM) | growth inhibition [2, 7] | growth inhibition [2, 8] | growth inhibition ([2]; at 50.0 µM) | growth inhibition [3, 7] | growth inhibition [3, 8] | growth inhibition ([3]; at 50.0 µM) | growth inhibition [4, 7] | growth inhibition [4, 8] | growth inhibition ([4]; at 50.0 µM) | growth inhibition [5, 7] | growth inhibition [5, 8] | growth inhibition ([5]; at 50.0 µM) | growth inhibition [6, 7] | growth inhibition [6, 8] | growth inhibition ([6]; at 50.0 µM)
1 | [C-]#[O+].[C-]#[O+].[CH3][Sn]([CH3])[c]1ccccc1.[Fe+5].[c-]1[c-][c-][cH-][c-]1 | 7% | 82% (active) | 95.3% (active) | 4% | 87% (active) | 98% (active) | 9% | 88% (active) | 94.7% (active) | -8% | 85% (active) | 95.3% (active) | -7% | 90% (active) | 98% (active) | 7% | 90% (active) | 94% (active)
2 | CC(=O)[C-](I)C(C)=O.CC(=O)[C-](I)C(C)=O.CC(=O)[C-](I)C(C)=O.[Ru+3] | -6% | 90% (active) | 48.2% | 14% | 95% (active) | 90.5% (active) | 5% | 89% (active) | 35.8% | 26% | 85% (active) | 7.45% | 18% | 90% (active) | -1.95% | 32% | 96% (active) | 53.5%
3 | C#CCN1C(=O)N(CC#C)C(=O)C(CC#C)(C(CC=C)c2ccccc2)C1=O (configuration not stated) | 1% | 96% (active) | 57.3% | 2% | 97% (active) | 26.6% | -1% | 97% (active) | 66.5% | 16% | 95% (active) | 58.5% | 9% | 98% (active) | 59% | -23% | 97% (active) | 53.4%
4 | IC(I)=C(I)I | 98% (active) | 93% (active) | 88.5% (active) | 100% (active) | 96% (active) | 92.2% (active) | 99% (active) | 96% (active) | 91.9% (active) | 99% (active) | 96% (active) | 90.8% (active) | 100% (active) | 95% (active) | 90% (active) | 99% (active) | 91% (active) | 90.1% (active)
5 | O=[N+]([O-])c1cccc(SC(Cl)(Cl)Cl)c1 | 8% | 97% (active) | 99.5% (active) | 40% | 99% (active) | 99.5% (active) | 31% | 99% (active) | 99.1% (active) | -11% | 96% (active) | 97.1% (active) | -1% | 99% (active) | 99.2% (active) | 45% | 99% (active) | 99.3% (active)
6 | CC[S+](C)c1ccc(-c2c3nc(c(-c4ccc([S+](C)CC)cc4)c4ccc([nH]4)c(-c4ccc([S+](C)CC)cc4)c4nc(c(-c5ccc([S+](C)CC)cc5)c5ccc2[nH]5)C=C4)C=C3)cc1 (configuration not stated) | 95% (active) | 95% (active) | 86.8% (active) | 98% (active) | 97% (active) | 90.7% (active) | 73% (active) | 97% (active) | 91.8% (active) | 56% | 96% (active) | 89.5% (active) | 94% (active) | 96% (active) | 89% (active) | 96% (active) | 95% (active) | 88.5% (active)
7 | COc1cc([N+](=O)[O-])c2ncccc2c1[N+](=O)[O-] | -1% | 23% | 85% (active) | -5% | 13% | 52.4% | -2% | 26% | 74.5% (active) | -5% | -9% | 53.6% | -11% | 12% | 39.4% | 13% | 45% | 93.6% (active)
8 | COc1cc(C(=O)[O][Hg][CH2]C2CC(O)CC([CH2][Hg][O]C(=O)c3cc(OC)c(OC)c(OC)c3)O2)cc(OC)c1OC (configuration not stated) | 97% (active) | 98% (active) | 99.3% (active) | 98% (active) | 99% (active) | 99.6% (active) | 99% (active) | 99% (active) | 99.6% (active) | 95% (active) | 96% (active) | 98.5% (active) | 97% (active) | 99% (active) | 99.1% (active) | 99% (active) | 99% (active) | 98.7% (active)
9 | CC12CCC3C(CC=C4CC(SC(=N)N)CCC43C)C1CCC2=O (configuration not stated) | 0% | 33% | 67.3% | 5% | 51% | 48.3% | 21% | 72% (active) | 75.5% (active) | 9% | 19% | 59.7% | 11% | 50% | 66.8% | 8% | 31% | 59.6%
